The source of these data is PubChem BioAssay (NCI).

About 83,000 compounds went through this panel and 20% of them were active in at least one assay; those are over-represented in the sample as a whole.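 Single-dose data. Exposure time 48 hours. Values below 10 considered active.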 Values without a mark were called inactive. Activity calls are given as the source filed them.

The subject of the assay is MDA-MB-468 breast. The experiment in a line: NCI-60 one-dose screen, 48 h (100 = growth as untreated, 0 = no growth, -100 = all killed). The settings on record: 10 µM unless noted.
In the case of `CSc1nc(NCCCNc2ccnc3cc(Cl)ccc23)cc(-c2ccccc2)n1`, the growth was 11.3%.
For the compound `COc1ccc(-c2nc(S(=O)(=O)c3ccccc3)c(S(=O)CC(=O)N3CCC(C)CC3)o2)cc1` (stereo not given), the growth is -15% (active).
In the case of `COc1ncc(-c2ccc3nccc(-c4ccnnc4)c3c2)cc1NS(=O)(=O)c1ccc(F)cc1F` it was -73% (active); in that of `Fc1ccccc1/C=C(/C1=NCCN1)n1cnc2ccccc21`, 98.1%.
The figure for `CC1=NNC(=O)C1C` (stereo not given) is 95.8%; for `O=C(c1ccc(Cl)cc1)N1CCCCC1` it is 101%; for `O=C(CSc1nc2sc3c(c2c(=O)n1Cc1ccccc1)CCCC3)N1CCN(c2ccccc2)CC1` it is 106%.
In the case of `Cc1cc2c(c(=O)o1)C(c1ccc(OC(=O)N3CCOCC3)cc1)C(C#N)=C(N)O2` (stereo not given) it was 119%.
For `CCCCc1n(Cc2ccc3ccccc3n2)cc[n+]1Cc1ccc2ccccc2n1`, the growth was -30% (active).
Turning to `FC(F)(F)c1ccc(-c2cnc(-n3cc(COCCN4CCCCC4)nn3)nc2NC2CCCCCC2)cc1`, the growth was 16.1%.
The figure for `O=C(CS)Nc1ccc2ccccc2c1` is 108%.
For `COc1cc(/C=C\c2cc(/C=C\c3ccc(O)c(OC)c3)n(C(=O)CNc3ccc(Cl)cc3)n2)ccc1O`, the growth was 1.63% (active).
In the case of `C=C1C(=O)O[C@H]2[C@H]1CC/C(COC(=O)N1CCC[C@H]1C(=O)Nc1ccc(OC)c(C(N)=O)c1O)=C\CC[C@@]1(C)O[C@@H]21` it was -4.47% (active); in that of `N#CCCCCCn1c2ccccc2c2c3c(c4c5ccccc5[nH]c4c21)C(=O)N(O)C3=O`, -32% (active).
The figure for `CC(=O)OC[C@H]1OC(Sc2sc(C(=O)c3ccc(Br)cc3)c(N)c2-c2nc3ccccc3s2)[C@H](OC(C)=O)[C@@H](OC(C)=O)[C@@H]1OC(C)=O` (stereo not given in full) is 71.5%; for `COc1ccccc1/C=C/C1=C(C)CCC(c2ccccc2OC)C1C` (stereo not given) it is 29.7%.
The figure for `COc1ccc(/C=C2\SC(=O)N(Cc3cc(=O)oc4ccc(OC)cc34)C2=O)cc1` is 46.6%; for `CC(=O)C1=NN(c2ccc(Cl)cc2)C(=O)CN1C` it is 102%; for `CN1C(=O)N(C)C2(c3ccccc3)N(CC(=O)Nc3ccccc3O)C(=O)NC12c1ccccc1` (stereo not given) it is 104%.
Take `CC[C@@H]1NC(=O)[C@H]([C@H](O)[C@H](C)C/C=C/c2ccc(CN3C(=O)C(C)=C(C)C3=O)cc2)N(C)C(=O)[C@H](C(C)C)N(C)C(=O)[C@H](CC(C)C)N(C)C(=O)[C@H](CC(C)C)N(C)C(=O)[C@@H](C)NC(=O)[C@H](C)NC(=O)[C@H](CC(C)C)N(C)C(=O)[C@H](C(C)C)NC(=O)[C@H](CC(C)C)N(C)C(=O)CN(C)C1=O`: the growth is 53.1%.
In the case of `OC(COc1ccccc1)CN1CCN(c2ccc(Cl)cc2)CC1` (stereo not given), the growth is 104%.
In the case of `Cc1nc(/N=C(\N)NC(=O)Nc2cccc(Cl)c2)sc1C` it was 55.2%.
Take `O=C1C=CC2(NN=C(c3ccccc3)N2c2cccc(Cl)c2)C(Cl)=C1` (stereo not given): the growth was 71.7%.
Turning to `Cc1ccc(-c2nn(CC(=O)N3CCOCC3)c(N)c2C#N)cc1`, the growth was 104%.
In the case of `Cn1cc(-c2csc(-c3ccccc3)n2)c2cccnc21` it was -34% [100 µM] (active); in that of `CCOC(=O)N1CCN(CCCCOc2ccc(C(C)(C)CC)cc2)CC1`, 92.9%.
The figure for `COc1c(O[C@@H]2OC(CO)[C@H](O)[C@H](O)C2O)cc2oc3cc(O)c(CC=C(C)C)c(O)c3c(=O)c2c1CC=C(C)C` (stereo not given in full) is 99.8%; for `COC(=O)CC1=C(c2ccc([N+](=O)[O-])cc2)CCC1=O` it is 101%.
In the case of `CN(c1ccccc1)c1ccc2c(c1)OCCC21CC1Nc1cnccc1C(=O)O` (stereo not given) it was 72.3%.
`C#COc1cccc(Nc2ncnc3ncc(NC(=O)CCl)cc23)c1`: the growth is 4.95% [6.25 µM] (active).
In the case of `COc1ccc(/C=C2\Oc3cc(OCCCN4CCCC4)ccc3C2=O)cc1` it was 74.1%.
The figure for `CC(=O)Nc1ccc(C(=O)/C=C/c2ccccc2)cc1` is 90.8%; for `Cn1c(=O)c2c(nc(Cl)n2CCl)n(C)c1=O` it is 106%; for `COc1ccc(C(=O)c2cc(OC)c(OC)c(OC)c2)cc1/C=C/C(=O)c1ccc(O)cc1` it is 34.3%.
For the compound `Nc1cc(Br)cc2c1[nH]c(=O)c1ccccc12`, the growth is -8.15% (active).
In the case of `Nc1nc2c(c(=O)[nH]1)C(c1ccc3c(c1)OCO3)C=C(C(=O)O)N2` (stereo not given) it was 107%.
Regarding `Nc1ncnc2[nH]c(=O)[nH]c12`, the growth was 97.8%.
In the case of `CC(C)OCCCNCC(=O)Nc1ccc(S(=O)(=O)c2ccc(NC(=O)CNCCCOC(C)C)cc2)cc1` it was 92.7%.
In the case of `COc1ccccc1-n1c(SCc2cc(OC)c(OC)c(OC)c2)nc2ccc(Cl)cc2c1=O` it was 21.5%; in that of `O=C(NCCNC(=O)c1cc(S(=O)(=O)NCCc2ccccc2)c(O)c(O)c1O)c1cc(S(=O)(=O)NCCc2ccccc2)c(O)c(O)c1O`, 83.2%.
